Reference: PubChem BioAssay

Assays:
[1] = tested on: Human papillomavirus type 1a protein E7 (residues 44-93); assay: small molecules binding HPV E7 44-93 – biochemical, small-molecule microarray, residues 44-93, 635 nm fluorescence, primary screen (AID 1108); conditions: fluorescence 635 nm, higher = more signal;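 also: E7 fragment applied at 1 µg/mL in TBST for 1 h at 4 C; score combines spot fluorescence with its signal to noise ratio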
[2] = hepatitis C replication reporter changes, two-sided – Huh7 cells, luciferase reporter, HCV replication inhibitor project, primary screen (AID 1109); conditions: Huh7 HCV replicon luciferase reporter, 48 h; higher = more signal;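 also: huh7 hepatoma cells harbouring a luciferase neomycin HCV replicon reporter; luciferase luminescence as measure of HCV replicon replication; test concentration not given here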
[3] = biological target: Left-right determination factor 2 (Homo sapiens) (UniProt O00292); assay: small molecules binding LEFTY2 protein – biochemical, small-molecule microarray, 635 nm fluorescence scan, primary screen (AID 1110); conditions: higher = more signal
Sequence of Left-right determination factor 2 (Homo sapiens) (O00292 whole entry, looked up): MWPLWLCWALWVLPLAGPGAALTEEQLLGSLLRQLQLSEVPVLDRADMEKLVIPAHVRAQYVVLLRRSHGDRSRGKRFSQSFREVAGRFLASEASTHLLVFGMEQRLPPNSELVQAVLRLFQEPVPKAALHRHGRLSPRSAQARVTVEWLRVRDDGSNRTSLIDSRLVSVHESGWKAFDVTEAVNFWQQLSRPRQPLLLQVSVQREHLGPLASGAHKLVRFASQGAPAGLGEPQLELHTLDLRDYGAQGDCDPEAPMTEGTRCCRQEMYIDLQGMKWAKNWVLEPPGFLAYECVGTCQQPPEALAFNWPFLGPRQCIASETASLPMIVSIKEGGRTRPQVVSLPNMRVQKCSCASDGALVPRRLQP

[4] = biological target: Calmodulin-1 (Homo sapiens) (UniProt P0DP23); assay: small molecules binding calmodulin-1 with EGTA – biochemical, small-molecule microarray, Cy5-labelled CALM1, profiling panel (AID 1111); conditions: Cy5-CALM1 binding fluorescence, higher = more signal;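 also: labelled calmodulin applied in Tris saline Tween buffer holding calcium plus EGTA and DTT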
[5] = biological target: Calmodulin-1 (Homo sapiens) (UniProt P0DP23); assay: small molecules binding Ca-loaded calmodulin-1 – biochemical, small-molecule microarray, Cy5-labelled CALM1, plus calcium, artefact control for SMM control-protein annotation, profiling panel (AID 1112); conditions: Cy5-CALM1 binding fluorescence, higher = more signal;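 also: score merges spot fluorescence with signal to noise from triplicate slides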
[6] = probe aWnt5a binding to arrayed compounds – biochemical, biotinylated probe, 635/667 nm fluorescence, primary screen (AID 1113); conditions: small-molecule microarray, higher = more signal;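 also: score merges 667 nm fluorescence intensity with signal-to-noise per printed feature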
[7] = probe aShh binding to arrayed compounds – biochemical, biotinylated probe, 635/667 nm fluorescence, primary screen (AID 1114); conditions: small-molecule microarray, higher = more signal;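 also: probe is biotin-labelled aShh protein from a stem cell growth factor screen; measures binding of labelled protein to compounds printed on the slide; score merges feature fluorescence at 667 nm with signal-to-noise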
[8] = probe aNog binding to arrayed compounds – biochemical, biotinylated probe, 635/667 nm fluorescence, primary screen (AID 1115); conditions: small-molecule microarray, higher = more signal;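 also: probe is biotinylated aNog protein used at 0.15 µg/mL for 1 h at 4 C; z-score combines 667 nm fluorescence of each spot with its signal to noise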
[9] = biological target: Torsin-1A-interacting protein 1 (Homo sapiens) (UniProt Q5JTV8); assay: compound microarray binding of lysate hLAP1 – cell lysate, small-molecule microarray, COS7 lysate, 635/667 nm fluorescence, primary screen (AID 1116); conditions: 635 nm fluorescence, higher = more signal
Sequence of Torsin-1A-interacting protein 1 (Homo sapiens) (Q5JTV8 whole entry, looked up): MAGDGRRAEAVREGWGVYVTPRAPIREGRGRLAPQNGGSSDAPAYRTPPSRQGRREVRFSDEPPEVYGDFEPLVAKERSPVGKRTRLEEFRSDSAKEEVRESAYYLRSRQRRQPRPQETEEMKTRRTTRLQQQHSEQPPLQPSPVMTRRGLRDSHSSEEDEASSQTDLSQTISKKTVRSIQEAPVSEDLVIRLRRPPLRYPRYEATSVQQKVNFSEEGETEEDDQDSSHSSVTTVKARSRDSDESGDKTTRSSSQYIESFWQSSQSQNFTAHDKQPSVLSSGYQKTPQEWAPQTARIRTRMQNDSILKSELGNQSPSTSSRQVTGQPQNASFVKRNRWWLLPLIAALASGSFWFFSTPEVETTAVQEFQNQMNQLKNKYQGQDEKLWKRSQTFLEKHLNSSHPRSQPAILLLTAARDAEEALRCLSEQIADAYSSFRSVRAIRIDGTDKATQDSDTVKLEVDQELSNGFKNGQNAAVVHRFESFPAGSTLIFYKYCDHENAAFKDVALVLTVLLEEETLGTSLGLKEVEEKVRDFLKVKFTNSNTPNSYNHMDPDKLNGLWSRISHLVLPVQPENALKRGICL

[10] = biological target: Alpha-bungarotoxin (Bungarus multicinctus) (UniProt P60615); assay: compounds binding labelled alpha-BTX control protein – biochemical, small-molecule microarray, Alexa647 label, 635/667 nm fluorescence, artefact control for SMM control protein annotation, profiling panel (AID 1117); conditions: alpha-BTX-A647 binding fluorescence, higher = more signal
Sequence of Alpha-bungarotoxin (Bungarus multicinctus) (P60615 whole entry, looked up): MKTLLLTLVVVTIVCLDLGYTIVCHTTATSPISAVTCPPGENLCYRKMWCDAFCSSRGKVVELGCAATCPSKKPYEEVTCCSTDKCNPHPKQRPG

SMILES | composite z-score [1] | z-score [2] | composite z-score [3] | composite z-score [4] | composite z-score [5] | composite z-score [6] | composite z-score [7] | composite z-score [8] | composite z-score [9] | composite z-score [10]
CCOC(=O)[C@H](Cc1ccccc1)NC(=O)CCC1CC(OC(=O)NCc2cccc3ccccc23)CC2(CCCC(COC(=O)NCCc3ccc(Cl)cc3)O2)O1 (stereo not given in full) | 1.02 | 0.246 | 0.366 | 1.14 | -0.369 | -0.0738 | -0.153 | 0.793 | 0.289 | 0.429
CC(C)CN1CCc2nc(-c3ccccc3)c3c(c2C1)CO[C@@H](C)C3 | 1.01 | -0.791 | 0.881 | 0.566 | 0.32 | -0.0285 | 0.0751 | -0.149 | 0.152 | 0.365
O=C1[C@H]2[C@H]3[C@H](O)[C@H](O)CC(=NOC[C@@H](O)COCc4ccco4)[C@@H]3CC[C@H]2C(=O)N1Cc1ccccc1 | 1.48 | -0.114 | 1.19 | -0.754 | -1.55 | -0.152 | -0.0866 | -0.529 | 0.77 | 0.238
COC(=O)[C@H](C)NC(=O)CCC1CC(OC(=O)NCCc2ccc(F)cc2)CC2(CCCC(COC(=O)NCCOc3ccccc3)O2)O1 (stereo not given in full) | 1.36 | -0.213 | 0.781 | 1.55 | 0.236 | 0.055 | 0.123 | -0.109 | 0.928 | 0.837
CCOC(=O)[C@H](Cc1ccccc1)NC(=O)CCC1CC(OC(=O)NCc2ccc3c(c2)OCO3)CC2(CCCC(COC(=O)NCCc3ccc(Cl)cc3)O2)O1 (stereo not given in full) | 1.14 | 0.615 | 0.619 | 0.534 | -0.397 | -0.124 | 0.0756 | 0.0308 | -0.0764 | 0.337
CCOC(=O)NN=C1C[C@@H](O)[C@@H](O)[C@@H]2[C@@H]3C(=O)N(c4ccc(F)cc4F)C(=O)[C@@H]3CC[C@H]12 | 0.108 | 1.28 | 0.42 | -0.244 | -0.212 | -0.126 | -0.289 | 0.0775 | 0.59 | 0.21
COc1ccc(COC(=O)NN=C2C[C@@H](O)[C@@H](O)[C@@H]3[C@@H]4C(=O)N(C5CCCCC5)C(=O)[C@@H]4CC[C@@H]23)cc1 | 0.14 | -1.76 | 0.0141 | -0.53 | -0.811 | -0.0529 | -0.0769 | -0.261 | -0.011 | 0.229
COc1ccc(OC[C@@H]2CC3[C@@H](c4ccc(Br)cc4)[C@H](C)CC[C@H]3C(=O)O2)cc1 (stereo not given in full) | -0.722 | -0.312 | 0.418 | -0.991 | -0.642 | -0.158 | -0.367 | -0.0003 | 0.308 | 0.287
CC(C)[C@H](NC(=O)OC(C)(C)C)[C@@H](O)CC(=O)C(C)(C)C | 0.223 | 0.515 | -0.1 | -0.32 | -0.748 | -0.18 | -0.24 | 0.237 | 0.161 | 0.302
C[C@@H]1CC[C@H]2C(=O)OC(Cc3ccccc3)CN2[C@H]1c1ccc(Br)cc1 (stereo not given in full) | 0.911 | 0.161 | 0.34 | -0.241 | -0.536 | -0.228 | -0.0146 | 0.105 | 0.781 | 0.599
CC(CCN1CCc2nc(-c3ccccc3)c(-c3ccccc3)cc2C1)=NOC(C)CN1CCCc2nc(C)c(C)cc21 (stereo not given) | 1.39 | -3.08 | 0.848 | 0.637 | -0.0431 | 0.0017 | 0.267 | 0.378 | 0.825 | 1.03
COc1ccc(O[C@H]2C=C[C@@H](C#Cc3ccccc3)O[C@@H]2CO)cc1 | 0.342 | -2.17 | -0.0192 | 1.42 | 0.493 | -0.124 | 0.0048 | -0.0428 | 0.158 | 0.439
